The whole screen tested about 69,000 compounds, of which about 8,600 (12%) showed an effect of 50% or more. The sample as a whole holds a higher share of strong results than the screen did.
test system: Plasmodium berghei; assay: Screen against P. berghei liver stage (PbLuc), transformed with Luciferase, at 10uM; format: functional, HepG2; settings: tested at 10 uM

Row | Compound | INHIBITION [%]
1 | O=C(c1cccnc1N1CCOC(c2ccc(F)cc2)C1)N1CCCC1 (stereo not given) | 45.1
2 | CC(=O)N1CCC2(CC1)CC(N1CCOCC1)c1ccc(C)cc12 (stereo not given) | -39.2
3 | O=C(NCc1cncc2c1CCN(C1CCOC1)C2)c1ccco1 (stereo not given) | 0.71
4 | Cn1cc(NC(=O)CNC(=O)N2CCN(c3ccc(Cl)cc3)CC2)cn1 | 28.5
5 | CCSc1cc(C(=O)NCC(C)(C)N(C)C)ccn1 | 15.7
6 | Cc1cc(C)c(CNc2cnn(CC(O)CN(C)C)c2)c(C)c1 (stereo not given) | 29.8
7 | CN(C)CCN(CC1CCCO1)S(=O)(=O)NCc1ccccc1 (stereo not given) | 19.4
8 | CO[C@H]1C[C@@H](O)C12CCN(CCCOc1ccc(C(N)=O)cc1)CC2 | 33.7
9 | O=C(O)C1(Oc2ccc(Cl)cc2)CCN(C2CCOCC2)CC1 | 24.7
10 | CCOC1CCN(C(=O)NCc2cccc(-n3cccn3)c2)CC1 | 1.98
11 | CC(=O)N[C@@H]1CN(C(=O)c2cnc3ccccc3c2)C[C@H]1O | 22
12 | OCCN1CCC(c2csc(Nc3cnccn3)n2)CC1 | 0.825
13 | COc1ccc(CN(C)[C@@H]2CN(S(=O)(=O)C(C)C)C[C@H]2O)cc1 | 2.15
14 | NC1CCc2nc(-c3ccncc3)nc(Nc3cccc(F)c3)c2C1 (stereo not given) | 90.35
15 | CN(C)S(=O)(=O)N(Cc1cscn1)c1ccccc1 | 62.4
16 | CCN(Cc1cccc(-c2ccncc2)c1)S(C)(=O)=O | 29.6
17 | CN([C@@H]1CC[C@@H](N2CCOCC2)[C@@H]1O)S(=O)(=O)c1ccccc1 | 3
18 | Cc1cc(C(=O)NC(C)Cc2cccc(Cl)c2)n(C)n1 (stereo not given) | 18.6
19 | O=C(c1ccccn1)N1Cc2nccn2CC(CN2CCOCC2)C1 (stereo not given) | 38.7
20 | CNC(=O)N1CCC2(CC1)CNc1ccc(F)cc12 | 10.5
21 | Cc1cccc(CN2CC[C@H]3C[C@@H](C)O[C@@H]3C2)n1 | 76.5
22 | CC(C)CC(=O)NS(=O)(=O)c1ccc(C#N)cc1C(F)(F)F | 2.3
23 | Fc1ccc(CN2CCO[C@H]3[C@H](OCC4CCCC4)CC[C@@H]32)cc1 | 66.8
24 | CCCN1CCCN(C(=O)c2oc(C)nc2C)CC1 | 2.7
25 | Cc1ccc(C(=O)N2CCCC2c2nnc3n2CCCCC3)o1 (stereo not given) | 8.47
26 | Cc1ccnn1CCC(=O)N1C[C@@H](O)[C@H](Oc2cccc(F)c2)C1 | 9.93
27 | Cc1nc(CN2CCCC2Cn2cncn2)nc2ccccc12 (stereo not given) | 5.7

Row | Compound | INHIBITION [%]
28 | CN(Cc1ccccc1NCc1cccnc1)C(=O)c1cccs1 | 49.3
29 | CCOC(=O)N1CCN(CC(=O)Nc2ccc(F)cc2Cl)CC1 | 25.6
30 | CC(=O)NCCc1cc2nc(-c3ccncc3)ccn2n1 | 14.105
31 | CCNC(=O)N(C)C1CCN(Cc2ncc(C)c(OC)c2C)CC1 | 82.6
32 | CCN(C)C(=O)c1cccc(S(=O)(=O)NCCc2nc(C)cc(=O)[nH]2)c1 | 45.2
33 | Cc1nc(C)c(C(=O)N2CCc3nnc(C4CCCCN4C)n3CC2)o1 (stereo not given) | -4.68
34 | O[C@H]1CN(Cc2cccc(C(F)(F)F)c2)CC[C@@]12CCCO2 | 37.6
35 | COc1c(CNC(C)c2sc(C)nc2C)c(C(C)C)nn1C (stereo not given) | 33.7
36 | C=C(C)Cn1nnc(C2(NC(=O)c3ccccc3)CCCC2)n1 | 71.2
37 | CN(C)c1cnn(CC(=O)N2CCN(c3ccccc3)CC2)c(=O)c1 | 53.7
38 | COc1cc(N2C[C@H]3CCC[C@@H](CN4CCCC4)[C@H]3C2)ncn1 | 76.5
39 | C[C@]1(O)CCN(Cc2nccs2)C[C@@H]1Oc1cccc(F)c1 | 26.3
40 | Cc1noc(C)c1-c1nc(NCCN(C)C)ncc1-c1cnccn1 | -56.2
41 | COC(=O)C1CCN(C(=O)c2cc(Br)ccc2-n2cnnn2)CC1 | 53.8
42 | CS(=O)(=O)N1CCC(Nc2ccc(C#N)c(C(F)(F)F)c2)CC1 | -11.7
43 | O=C1CCCCN1CCc1nc(C2(c3ccc(F)cc3)CCOC2)no1 (stereo not given) | -15.5
44 | N#Cc1cccc(CN2CCC3(CC2)CC(c2ccncc2)C(=O)N3)c1 (stereo not given) | -1.26
45 | Cc1ncc(C(=O)NC2CCc3nccn3C2)c(C(C)C)n1 (stereo not given) | 11.6
46 | Cn1cc(NCCOc2ccc(F)cc2)cn1 | 8.09
47 | Cc1ccc(-c2nc(CC(=O)NCC3CCCN(C(C)C)C3)cs2)o1 (stereo not given) | 38.7
48 | CC(=O)N1CCC2(CC1)CN(CC1CC1)c1ccc(F)cc12 | 37.6
49 | Cc1noc([C@@H]2C[C@H](NC(=O)NC(C)C)CN2C)n1 | 50.2
50 | CN(C)C1CCC2(CCN(Cc3nccn3C)CC2)c2ccccc21 (stereo not given) | 66.3
51 | Cc1cnn(CC2CN(Cc3nc(C)c4ccccc4n3)CCO2)c1 (stereo not given) | 35.3
52 | O=S(=O)(CCNCCn1cccn1)c1ccccc1 | 19.8
53 | Cc1c(S(=O)(=O)NC2CC2)cc2c(C)cc(=O)n3c2c1CCC3 | -17.1
54 | Cc1nc(CN2CCN(CCOc3ccc(C(C)C)c(C)c3)CC2)no1 | 25.1

Row | Compound | INHIBITION [%]
55 | CN1CC(C(=O)NCCOc2ccc3c(c2)OCO3)CC1=O (stereo not given) | 16.9
56 | CC(C)(C)c1n[nH]c(C2CN(C(=O)c3cc(Cl)c[nH]3)CCO2)n1 (stereo not given) | 19.7
57 | Cc1ccccc1-c1cncc(C2CCN(C(C)C)CC2)n1 | 32.8
58 | CNc1ncccc1CN1CCN(c2cc(NC3CC3)nc(N)n2)CC1 | 5.11
59 | O=C(Cc1cccs1)NCC1(O)CCSC1 (stereo not given) | 54.8
60 | CC(C)n1cnnc1C1CCCN(S(=O)(=O)c2c[nH]cn2)C1 (stereo not given) | 36.3
61 | COCC(=O)N1CC(C(=O)NCC2CC2)C2(CCOCC2)C1 (stereo not given) | 15.8
62 | COCCNC(=O)[C@@H]1C[C@@H]2CCN(c3ncccn3)C[C@H]2O1 | 4.57
63 | Cc1cccc(CN2CCN3C[C@H](Oc4cncnc4)C[C@H]3C2)n1 | 37.6
64 | COCCN1C[C@@H]2CN(c3ncccn3)C[C@@H]2C1=O | -14.6
65 | COc1cc(Cl)c(NC(=O)NCCn2cccc2)cc1OC | -102
66 | Cc1cc(C)c(C(=O)NC(c2nnc3n2CCNCC3)C(C)C)c(C)c1 (stereo not given) | 37.7
67 | c1ccc2c(c1)ccn2CCCNC1CCOC2(CCOCC2)C1 (stereo not given) | -27.5
68 | COc1cc(CN(C)CCc2ccncc2)c(SC)cc1OC | 32.7
69 | O=C(NCC1CC1)[C@@H]1CCO[C@@H]2CCN(Cc3ccco3)C[C@H]21 | -22.8
70 | CC(=O)c1cc(CN2C[C@@H](NS(=O)(=O)N(C)C)[C@H](C(C)C)C2)cs1 | 52.2
71 | CSC1(CNC(=O)c2cccc(-n3cccn3)c2)CCOCC1 | -46.4
72 | CCc1nc(C2CCCN(C(=O)C(C)(C)NS(C)(=O)=O)C2)no1 (stereo not given) | 3.73
73 | CCN1CC2(CC1=O)CN(C(C)=O)CCN(S(C)(=O)=O)C2 (stereo not given) | 26
74 | COc1ccc(-n2cnnc2SCC(C)(C)O)cn1 | 1.28
75 | CN1CC[C@H]2OCC[C@@H](C(=O)NCc3ccco3)[C@@H]2C1 | 18.3
76 | Cc1nc(-c2nnc[nH]2)sc1C(=O)N1CCCC1Cn1cccn1 (stereo not given) | -1.45
77 | CCc1nc(CNc2ccc(C(=O)N3CCSCC3)cc2C)no1 | 15.5
78 | CCc1nnc(Nc2cccc(C3CCN(S(=O)(=O)N(C)C)CC3)n2)s1 | 53.2
79 | O=C(c1ccoc1)N1CC[C@@H](N2CCOCC2)[C@@H]1Cc1ccccc1 | 35.7
80 | Cn1ncc(N2CCC(CNC(=O)[C@@H](N)c3ccccc3)CC2)cc1=O | -12.4
81 | NC(=O)C1CCN(C(=O)c2ccn(-c3ccc(F)cc3)n2)CC1 | -66.9

Row | Compound | INHIBITION [%]
82 | COc1cccc(CNC(C)c2ccc(-n3ccnc3)cc2)c1O (stereo not given) | 43.4
83 | CN1CCC2(COCCN(Cc3cccc(C#N)c3)C2)C1 (stereo not given) | 89.6
84 | CCSCCNC(=O)Nc1cc(C(=O)N2CCOCC2)ccc1Cl | 36.9
85 | CC(=O)N1CCC2(CC1)CC(Oc1ccccc1)CO2 (stereo not given) | 33.5
86 | CC(C)CCNC(=O)C1CCN(c2ccc3nnc(C(C)C)n3n2)CC1 | 21
87 | CO[C@@H]1CCN(S(=O)(=O)c2cn(C)cn2)[C@H]1Cc1ccncc1 | 39.4
88 | Cc1nc(C)c(CCNc2ccc(S(N)(=O)=O)cc2C#N)s1 | 49.9
89 | c1ccc(CCN2CCN(c3ccc4nncn4n3)CC2)nc1 | 20.1
90 | Clc1snnc1CN1CCCC1Cn1cncn1 (stereo not given) | -11.4
91 | COCCc1noc(CN2CCOC(CN(C)C)C2)n1 (stereo not given) | 15.3
92 | CCN(CCO)C[C@@H]1CN(c2nc(C)cc(C)n2)C[C@@H]1CO | 54.6
93 | Cn1ncc2c(NC3CCCN(C(=O)C4CC4)C3)nc(C(C)(C)C)nc21 (stereo not given) | 62.9
94 | COCCN1C[C@@H]2[C@@H](OC)CCN(S(=O)(=O)c3cccnc3)[C@@H]2C1 | 31.1
95 | CC(Cc1ccco1)NC(=O)CCn1cccn1 (stereo not given) | 38.6
96 | CC(NC(=O)NCCCN1CCc2ccccc2C1)c1nncn1C (stereo not given) | -120
97 | CNS(=O)(=O)Cc1cccc(CNc2ccc(C#N)cn2)c1 | -55
98 | O=C(O)CCC(=O)N1CCN(CC2CC2)c2ncccc2C1 | 82
99 | COc1ccc(CNCC2CNc3ccnn3C2)cn1 (stereo not given) | 25.1
100 | COc1cccc(Nc2nc(-c3ccncc3)nc3c2CNCC3)c1 | 51.7
101 | CCCn1cc(-c2cc(-c3cnc(OC)nc3)c(C#N)c(N)n2)c(C)n1 | 25.1
102 | C=C(C)COCCNC(=O)Nc1cccc(Cn2nc(C)nc2C)c1 | 62.8
103 | CC(C)(C)NC(=O)CN1CCCN(Cc2cc(C#N)ccc2F)CC1 | -24.9
104 | Fc1cccc(N2CCCC3(CN(Cc4nccs4)CCO3)C2)c1 (stereo not given) | 88.2
105 | CCN(CC)C(=O)[C@@H]1C[C@@H](n2cc(-c3cccc(OC)c3)nn2)CN1 | 53.3

— ChEMBL document CHEMBL4513216, “Probing the Open Global Health Chemical Diversity Library for Multistage-Active Starting Points for Next-Generation Antimalarials” (ACS Infect Dis, 2020)
